High-throughput results (PubChem BioAssay)
Shown are actives, neighbours in structure and some others; about 19% of the full set was active somewhere.
Lassa entry inh = Lassa virus entry inhibition; Lassa virus pseudotype entry inhibition, cell reporter; Potency, µM (doses to about 37.9 µM), for inactives: at the top dose activity change, negative = inhibition, usual class: inhibitors; 1.2% of 300,000 active; AID 540256; calls by dose curve; tested in HEK293 cells; further: potency means the concentration at half of the fitted maximal effect; on the % scale 0 is the no-effect control and ±100 the full control effect; nearly all actives have a fitted effect of over 50% in size
CHX counter = affects cycloheximide protein synthesis inhibition readout, counter-screen; cell reporter, cycloheximide protein synthesis inhibition counterscreen; max response, %; 12% of 300,000 active; AID 2314; in the data active means max response mostly above about 13%, no sharp cut-off; inactive means mostly below about 14%; further: read at 38.3 µM for the half of the compounds with a filed dose; 0% is about no effect
Shiga toxin inh = blocks Shiga toxin action in Vero cells; Vero cells, Shiga toxin protein synthesis inhibition reporter; 9.2% of 290,000 active; inhibition, % at 38.7 µM; in the data active means inhibition mostly above about 28%, no sharp cut-off; inactive means mostly below about 43%; further: 0% is about no effect
Pf growth 48h = inhibits P. falciparum growth in the first generation, 48 h. P. falciparum luciferase growth in erythrocytes, 48 h. Potency, µM (highest dose often 28.7 µM), without a hit: at the highest dose activity change, negative = inhibition, most hits filed as inhibitors. 5.9% of 310,000 active. AID 504832; further: potency means the concentration at half of the fitted maximal effect; on the % scale 0 is the no-effect control and ±100 the full control effect
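First compound was added to culture medium, then infected red cells at 0.1% parasitemia and 2% hematocrit (final). After incubation at 37 C under 5% CO2, luciferase detection reagent was dispensed and light output recorded.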
MARV entry inh = blocks Marburg virus binding to or entry into cells. Marburg virus pseudotyped entry inhibition, cell reporter. Potency, µM (top dose mostly 37.8 µM), inactives show at the top dose activity change, negative = inhibition, actives largely listed as inhibitors. 1.8% of 300,000 active. AID 540276; calls by dose curve; tested in HEK293 cells; further: potency means the concentration at half of the fitted maximal effect; on the % scale 0 is the no-effect control and ±100 the full control effect
Pf growth 96h = inhibits malaria parasite growth, 96 h. 6.9% of 320,000 active. AID 504834. P. falciparum luciferase reporter growth, 96 h. Potency, µM (series often up to 28.7 µM), inactives show at the top dose activity change, negative = inhibition, hits mostly inhibitors; further: potency means the concentration at half of the fitted maximal effect; on the % scale 0 is the no-effect control and ±100 the full control effect
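Two-generation exposure (96 h) targets delayed-death phenotype. Reporter parasites carrying integrated firefly luciferase, in red cells at 2% hematocrit and 0.05% parasitemia final, kept at 37 C, 5% CO2; luminescence loss indicates inhibition.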
The depositor's hits bear a star; ? = inconclusive; · = not tested or not shown; [ ] = another dose, or the depositor's remark. Unless noted, the call rests on the fitted dose curve; in most records, active means well fitted inhibition curve with a large enough effect; inconclusive means small, poorly fitted or top-dose-only effect, or another doubt; inactive means no such curve, though single readings can be large or run the other way.

SMILES | Lassa entry inh | CHX counter | Shiga toxin inh | Pf growth 48h | MARV entry inh | Pf growth 96h
COCCOC(=O)C1=C(C)N(Cc2ccccc2)C(=O)NC1c1cccc(OC)c1OC (stereo not given) | -13% | -5 | -10 | ? | 6% | 1µM*
O=C(COC(=O)c1cccnc1Cl)NCCc1ccccc1 | · | · | · | 36% | · | 70%
O=C(CN1C(=O)S/C(=C\c2ccccn2)C1=O)Nc1ccc(F)cc1 | -2%[46.1 µM] | -2 | -2 | -8% | -19%[46.1 µM] | -92%
CC(=O)Nc1cccc(NC(=O)Nc2cccc(Cl)c2C)c1 | -17%[46.1 µM] | -3 | -3 | -3% | -1%[46.1 µM] | ?
COc1ccc(/C=N/N=C/c2ccc(OC)c(OC)c2)cc1OC | -2% | -4 | -4 | 3.7µM* | 5% | 117%
CCOC(=O)c1c(NC(C)=O)c2c3c(sc2n1Cc1nc(-c2cccc(C)c2)oc1C)CCCC3 | · | · | · | · | -5%[46.1 µM] | ·
N#Cc1ccccc1S(=O)(=O)N1CCN(CC(O)c2ccccc2)CC1 (stereo not given) | -17% | 10 | -6 | ? | -7% | ?
Cc1noc(/C=C/c2ccco2)c1S(=O)(=O)N1CCC(C(=O)NCc2ccco2)CC1 | -23% | 0 | -7 | 13µM* | 3% | ·
Cc1ccnc(NC(=O)CCc2c[nH]c3ccccc23)c1 | -28%[46.1 µM] | 40* | 91* | 100% | -2%[46.1 µM] | 86%
Cn1c2ccccc2c2cc(/C=N/NC(=O)c3cc(O)cc(O)c3)ccc21 | 11%[46.1 µM] | -3 | -7 | ? | ? | ?
CCN(CC)CCN(Cc1cc2cc(C)ccc2[nH]c1=O)C(=O)Nc1ccccc1OC | -5% | -3 | -3 | ? | ? | ·
Cc1cc(Cl)ccc1NC(=S)NCCC(c1ccccc1)c1ccccc1 | -26% | 11* | -5 | ? | ? | ?
COc1ccc(C(=O)Oc2ccc(F)cc2C(=O)/C=C/c2ccc(OC)c(OC)c2)cc1 | ? | -2 | -11 | -27% | -14% | -1%
CCCc1nn(C)c2c(=O)[nH]c(-c3cc(S(=O)(=O)N4CCN(C)CC4)ccc3OCC)nc12 | · | -2 | 3 | ? | · | ?
Cc1ccc(-c2nc(NCc3cccnc3)c3ccccc3n2)cc1 | 5% | 14* | -5 | ? | 24% | 75%
O=C1N=C(N2CCCC2)S/C1=C\C=C\c1ccccc1 | · | 47* | 69* | 8% | · | 0%
O=C1/C(=C/c2cccc([N+](=O)[O-])c2)CSc2ccc(Cl)cc21 | 12% | -3 | -5 | -1% | 3% | 9%
O=[N+]([O-])c1ccc(Sc2ncccn2)c([N+](=O)[O-])c1 | ? | -2 | -4 | 13µM* | ? | 3.3µM*
COc1ccc(OC2C(=O)N(Cc3ccc(F)cc3)C2c2cc(OC)c(OC)c(OC)c2)cc1 (stereo not given) | ? | 7 | 2 | 3.7µM* | ? | 25%
O=[N+]([O-])c1cccc(/C=N/N2CCN(Cc3ccccc3)CC2)c1 | ? | 27* | 83* | 172% | ? | ?
Clc1ccc(-c2cnc(Oc3ccccc3)nc2)cc1 | ? | 74* | 163* | 218% | ? | 95%
Cn1c(COc2ccccc2Br)nc2ccccc21 | · | 44* | 56* | 149% | · | ?
CC1(C)Cc2c(ccc3ccccc23)C(c2cc3ccccc3oc2=O)=N1 | 13µM* | -4 | -8 | ? | 5.8µM* | 10µM*
COc1ccc(-c2nc3nc(C)cc(C)n3n2)cc1 | 23% | 17* | 37* | 110% | -2% | ·
CCCC1=Nc2cc(C(=O)N3CCN(c4ccccn4)CC3)ccc2Sc2ccc(C)cc21 | -10%[46.1 µM] | 18 | 5 | 9.3µM* | ? | ?
COc1ccccc1OCCn1c(=S)[nH]c2ccccc21 | ? | -3 | -9 | -3% | -22% | -14%
COCCNC(=O)c1ccc(N(C)S(=O)(=O)c2ccc(OC)c(OC)c2)cc1 | -1% | -3 | -4 | -27% | 2% | 11%
CCCN(CC(=O)Nc1ccc(F)c(F)c1F)C(=O)c1ccc(=O)n(Cc2ccccc2)n1 | -24% | · | · | ? | -24% | ?
CC(=O)O[C@@]12CO[C@@H]1C[C@H](O)[C@@]1(C)C(=O)[C@H](O)C3=C(C)[C@@H](OC(=O)C(O)[C@@H](NC(=O)OC(C)(C)C)c4ccccc4)C[C@@](O)([C@@H](OC(=O)c4ccccc4)[C@H]21)C3(C)C (stereo not given in full) | · | · | · | 0.014µM* | · | 0.014µM*
CC(=NN=C(C)c1ccc(O)cc1)c1ccc(O)cc1 | -24%[46.1 µM] | · | · | · | -1%[46.1 µM] | ·
